The panel holds about 83,000 compounds, 20% with a hit somewhere; the sample as a whole holds those more often.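 For each line, cells grew in 96-well plates with the test compound present at a single concentration for 48 hours.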 Unmarked numbers belong to inactive results. The source made the active and inactive calls. The calls were made as follows: active = growth percent below 10; inactive = the rest.
Assays:
Assay in all cases: NCI-60 one-dose screen, 48 h (100 = growth as untreated, 0 = no growth, -100 = all killed)
Conditions in all cases: 10 µM unless noted
NCI-H23 lung = system: NCI-H23 lung
NCI-H226 lung = system: NCI-H226 lung
NCI-H322M lung = system: NCI-H322M lung
HOP-62 NSCLC = system: HOP-62 NSCLC
NCI-H460 lung = system: NCI-H460 lung
NCI-H522 lung = system: NCI-H522 lung
A549/ATCC NSCLC = system: A549/ATCC NSCLC
786-0 renal = system: 786-0 renal
COLO 205 colon = system: COLO 205 colon
DU-145 prostate = system: DU-145 prostate
K-562 leukemia = system: K-562 leukemia
MALME-3M melanoma = system: MALME-3M melanoma
MDA-MB-231 breast = system: MDA-MB-231 breast
RXF 393 renal = system: RXF 393 renal
SF-268 CNS = system: SF-268 CNS
SF-295 CNS = system: SF-295 CNS
SF-539 CNS = system: SF-539 CNS
UACC-257 melanoma = system: UACC-257 melanoma
M14 melanoma = system: M14 melanoma

| SMILES | growth (NCI-H23 lung) | growth (NCI-H226 lung) | growth (NCI-H322M lung) | growth (HOP-62 NSCLC) | growth (NCI-H460 lung) | growth (NCI-H522 lung) | growth (A549/ATCC NSCLC) | growth (786-0 renal) | growth (COLO 205 colon) | growth (DU-145 prostate) | growth (K-562 leukemia) | growth (MALME-3M melanoma) | growth (MDA-MB-231 breast) | growth (RXF 393 renal) | growth (SF-268 CNS) | growth (SF-295 CNS) | growth (SF-539 CNS) | growth (UACC-257 melanoma) | growth (M14 melanoma) |
| --- | --- | --- | --- | --- | --- | --- | --- | --- | --- | --- | --- | --- | --- | --- | --- | --- | --- | --- | --- |
| Cc1cc(-c2ccc(N=Nc3c(S(=O)(=O)O)cc4cc(S(=O)(=O)O)cc(O)c4c3O)c(C)c2)ccc1N=Nc1c(S(=O)(=O)O)cc2cc(S(=O)(=O)O)cc(O)c2c1O | 101% | 99.3% | 80.7% | 82.7% | 130% | 99.3% | 101% | 113% | 92% | 112% | 125% | 100% | 107% | 80.1% | 104% | 94.1% | 101% | 102% | 103% |
| C=C1C(=O)O[C@H]2[C@H]1CC/C(COC(=O)N[C@@H](Cc1c[nH]c3ccccc13)C(=O)OC)=C\CC[C@@]1(C)O[C@@H]21 | 68.5% | 58.4% | 80.5% | 68.8% | 40.5% | -71.1% (active) | 47.2% | -48.6% (active) | -69.2% (active) | 20.5% | -1.67% (active) | -38.4% (active) | 25.2% | -55.4% (active) | 46.7% | 72.3% | 25.3% | 11.5% | -45.3% (active) |
| COc1ccc(C(=O)OC2C(OC3C(O)COC(O[C@H]4C[C@H]5[C@@H]6CC=C7C[C@@H](O)CC[C@]7(C)[C@H]6CC[C@]5(C)[C@H]4[C@H](C)C(=O)CCC(C)C)C3OC(=O)C(C)C)OCC(O)C2O)cc1 (some centres undefined) | 43.1% | 10.9% | 58.6% | -14.2% (active) | 0.329% (active) | -46.1% (active) | 16.1% | -1.64% (active) | -47.9% (active) | 38.4% | -29.8% (active) | 6.67% (active) | 36.5% | -59.4% (active) | -9.13% (active) | -60.5% (active) | -66.2% (active) | -50% (active) | -61.4% (active) |
| Nc1ncnc2c1N=C(c1ccc3c(c1)OCO3)CC(c1ccc(Cl)cc1)N2 (centres undefined) | 81.8% | 73.3% | 71.2% | 44.1% | 83.3% | 84.3% | 79.6% | 74.3% | 68.1% | 92% | 83.8% | 77.2% | 72.3% | 55.1% | 77.3% | 93.4% | 80.2% | 96.2% | 96% |
| Clc1cccc(CNc2c3ccccc3nc3ccccc23)c1 | 32% | 48% | 31.3% | 45.5% | 14.2% | 41.7% | 27.9% | 25.2% | 0.537% (active) | 31.6% | 5.03% (active) | 45% | 29.4% | 19% | 60.6% | 20.8% | 9.28% (active) | 45.4% | 35.5% |
| O=C1C(Cl)=C(Nc2cccc3ccccc23)C(=O)c2ccccc21 | 73.6% | 87.8% | 83.1% | 84.9% | 90.7% | 44.7% | 87.9% | 90% | 88.9% | 111% | 26.6% | 53.4% | 57.5% | 120% | 85.5% | 95.1% | 107% | 74.7% | 87.8% |
| CCN(CC)c1ccc(/C=N/NC(=O)C[N+](C)(C)C)cc1 | 99.4% | 98.9% | 115% | 99.2% | 110% | 100% | 100% | 101% | 111% | 113% | 54.3% | 92.6% | 119% | 112% | 110% | 109% | 110% | 104% | 110% |
| O=c1nc(-c2ccccc2)c2cc(-c3ccc(N4CCOCC4)cc3)ccc2[nH]1 | 86.3% | 72.1% | 68.9% | 73.7% | 79.7% | 68.3% | 64.3% | 78.6% | 82.5% | 79.7% | 71.8% | 98.4% | 78.4% | 73.4% | 94.3% | 88.6% | 94.9% | 71.6% | 92.3% |
| Cc1cccc(/C=N/n2c(-c3ccc(Cl)cc3)nc3c(Br)cc(Br)cc3c2=O)c1 | 29.2% | 37.9% | 53.8% | 33.8% | 29.1% | 38.1% | 31.4% | 51.9% | 46.8% | 66.2% | 65.7% | 70% | 44.9% | 61.3% | 69.9% | 35.4% | 70% | 76.3% | 60.4% |
| COc1cc(/C=C2\CN(C(=O)OC(C)(C)C)C/C(=C\c3ccc(O)c(OC)c3)C2=O)ccc1O | 97.8% | 94.6% | 100% | 98% | 91.7% | 64.5% | 73.2% | 93.3% | 110% | 101% | 80.1% | 97.5% | 86.1% | 102% | 89.5% | 101% | 106% | 73.6% | 93.9% |
| CCOC(=O)N1C2CCC(C2)N1C(=O)OCC | 104% | 91.9% | 115% | 108% | 108% | 91.5% | 107% | 101% | 110% | 104% | 94.6% | 104% | 115% | 106% | 97% | 106% | 132% | 107% | 108% |
| CCN1C(=O)N(CC)C2C1NN=c1s/c(=C\c3ccco3)c(=O)n12 (centres undefined) | 37.3% | 60% | 42.5% | 28.2% | 12.9% | -9.98% (active) | 25% | 25% | -19.8% (active) | 3.04% (active) | 11.5% | 55.8% | 43% | -2.28% (active) | 44% | 8.2% (active) | -1.22% (active) | 63% | 5.24% (active) |
| COc1ccc2nc(C)cc(Sc3nc4ccccc4s3)c2c1 | 29.4% | 39.5% | 60% | 57.5% | 34.6% | -20.9% (active) | 35.7% | 73.8% | 33.7% | 37.3% | 4.93% (active) | 25.7% | 27.9% | -16.5% (active) | 42.7% | 82.5% | 55.4% | 49% | 65.5% |
| CC(C)(C)[Si](C)(C)OC1[C@@H](CNC(N)=O)O[C@@H](n2cnc3c(NC(=O)Nc4ccccc4)ncnc32)[C@H]1O[Si](C)(C)C(C)(C)C (some centres undefined) | 62.4% | 75.9% | 119% | 78.1% | 5.08% (active) | 63.8% | 37.6% | 58.8% | 9.85% (active) | 72.6% | 35.2% | 75.4% | 77.9% | 6.77% (active) | 48.3% | 64.7% | 68.1% | 78.6% | 54.3% |
| Cn1cnc([N+](=O)[O-])c1S(=O)(=O)Oc1cccc2ccccc12 | 85.5% | 88.1% | 104% | 84.6% | 106% | -84.3% (active) | 98.4% | 62.7% | -89.7% (active) | 43.1% | 3.91% (active) | -39.9% (active) | 76.3% | 19.6% | 83.7% | 102% | 52.8% | 71% | -62.9% (active) |
| CCCCCCCCN=C(NCCCCCCCC)SCc1cccc2ccccc12 | -81.2% (active) | -84.2% (active) | -1.49% (active) | -97.7% (active) | -89.1% (active) | -83.3% (active) | -75.8% (active) | -88.1% (active) | -99.7% (active) | -74.3% (active) | -13.4% (active) | -44.3% (active) | -92.6% (active) | -78.6% (active) | -90.8% (active) | -85.1% (active) | -87.1% (active) | -77.7% (active) | -86.6% (active) |

Reference: PubChem BioAssay (NCI)
